Source: PubChem BioAssay (NCI)
About 79,000 compounds went through this panel and 15% of them were active in at least one assay; those are over-represented in the sample as a whole. Values without a mark were called inactive. Activity calls are given as the source filed them. No stated cut-off is given here; in the data, active means growth inhibition above about 70%; inactive means the rest.

Assays:
[1] = NCI Yeast Anticancer Drug Screen. Data for the rad50 strain (AID 155);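 further: 0% = growth of vehicle-only cultures of the same strain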; conditions: S. cerevisiae rad50 strain growth inhibition, stronger effect = higher value
Procedure, shortened: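 Genetically altered yeast (DNA repair pathway); compound treatment; growth inhibition vs vehicle ctrl.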

[2] = NCI Yeast Anticancer Drug Screen. Data for the mec2-1 strain (AID 157); conditions: S. cerevisiae mec2-1 strain, stronger effect = higher value
Procedure, shortened: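 Compounds were applied to mec2-1 yeast cells. Their growth was then compared with that of vehicle-treated cultures to give growth inhibition.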

[3] = NCI Yeast Anticancer Drug Screen. Data for the sgs1 mgt1 strain (AID 161);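 further: 0% = growth of cultures given vehicle only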; conditions: S. cerevisiae sgs1 mgt1 strain, stronger effect = higher value
Procedure, shortened: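 Compounds are added to genetically altered yeast, and growth is compared with cultures given vehicle alone to give percent inhibition.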

[4] = NCI Yeast Anticancer Drug Screen. Data for the cln2 rad14 strain (AID 165);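 further: 0% = growth equal to vehicle treated cultures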; conditions: S. cerevisiae cln2 rad14 strain, stronger effect = higher value
Procedure, shortened: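 Strain: cln2 rad14 yeast, altered in cell cycle control and DNA damage repair. Read-out: growth inhibition vs vehicle.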

[5] = NCI Yeast Anticancer Drug Screen. Data for the bub3 strain (AID 167); conditions: S. cerevisiae bub3 mutant strain, stronger effect = higher value
Procedure, shortened: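 Yeast carrying a defined mutation is treated with each compound, and growth is compared with that of vehicle-exposed cells to give inhibition.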

[6] = NCI Yeast Anticancer Drug Screen. Data for the mlh1 rad18 strain (AID 175); conditions: S. cerevisiae mlh1 rad18 strain growth inhibition, stronger effect = higher value
Procedure, shortened: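 A repair-deficient yeast strain is exposed to test compound, and growth is scored relative to vehicle-treated controls.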

[7] = at 5.0 µM (retest, dose inferred, filed as 0.5)
[8] = at 50.0 µM (retest, dose inferred, filed as 5.0)

Compound | growth inhibition [1, 7] | growth inhibition [1, 8] | growth inhibition ([1]; at 50.0 µM) | growth inhibition [2, 7] | growth inhibition [2, 8] | growth inhibition ([2]; at 50.0 µM) | growth inhibition [3, 7] | growth inhibition [3, 8] | growth inhibition ([3]; at 50.0 µM) | growth inhibition [4, 7] | growth inhibition [4, 8] | growth inhibition ([4]; at 50.0 µM) | growth inhibition [5, 7] | growth inhibition [5, 8] | growth inhibition ([5]; at 50.0 µM) | growth inhibition [6, 7] | growth inhibition [6, 8] | growth inhibition ([6]; at 50.0 µM)
COC(=O)/C=C1/OC(c2ccccc2)=C(C)C1=O | 6% | 6% | 30.7% | 18% | 18% | 30.7% | 14% | 14% | 48.9% | -6% | -6% | -7.85% | 0% | 0% | 5.8% | 8% | 8% | 42.6%
O=C(c1ccccc1)N(C(=S)N(C(=O)c1ccccc1)c1ccccc1)c1ccccc1 | -3% | 12% | 99% (active) | -1% | -2% | 99.7% (active) | 1% | -4% | 99.2% (active) | 3% | -7% | 98.8% (active) | 0% | -3% | 99% (active) | -1% | -3% | 99.1% (active)
CS(=O)(=O)OCCN(CCOS(C)(=O)=O)c1ccc(C=Nc2cc(Br)c(O)c(Br)c2)c(Cl)c1 | 3% | 70% (active) | 67.7% | 29% | 39% | 36.8% | 3% | 80% (active) | 82.5% (active) | 5% | 45% | 10.2% | -3% | 96% (active) | 40.3% | 8% | 91% (active) | 85.8% (active)
C/C(=C/CC1CCC2C3=CCC4CC(O)CCC4(C)C3CCC12C)C(C)C(C)C (configuration not stated) | 17% | 97% (active) | 98% (active) | -4% | 86% (active) | 74.3% (active) | 2% | 66% | 59.1% | 0% | 69% | 81.5% (active) | -2% | 97% (active) | 64.8% | 13% | 89% (active) | 97.3% (active)
C=CC(=C)OC | 0% | 14% | 10.4% | -8% | 0% | 20.3% | -2% | 1% | 19.1% | 1% | 8% | 69.9% | 2% | -2% | 39% | 2% | 4% | 7.5%
COc1cc(C=O)c(Cl)cc1O | 2% | 21% | 55% | 1% | 43% | 67% | 1% | 47% | 90% (active) | -4% | 25% | 60.2% | -2% | 14% | 44.5% | 2% | 34% | 77.8% (active)
CC(C)(C)c1ccc2c(c1)CNCCNCc1cc(C(C)(C)C)ccc1OCC1(CO2)COc2ccc(C(C)(C)C)cc2CNCCNCc2cc(C(C)(C)C)ccc2OC1 | 99% (active) | 92% (active) | 89% (active) | 99% (active) | 94% (active) | 90% (active) | 99% (active) | 92% (active) | 92.2% (active) | 99% (active) | 92% (active) | 89.5% (active) | 98% (active) | 91% (active) | 89% (active) | 98% (active) | 92% (active) | 88.2% (active)
O=S(=O)(OCC#CCOS(=O)(=O)c1ccc(Cl)c(Cl)c1)c1ccc(Cl)c(Cl)c1 | -1% | 32% | 28.8% | -1% | 41% | 44% | -6% | 63% | 54.7% | 1% | 8% | 75.2% (active) | -4% | 32% | 35.3% | 7% | 37% | 48.2%
O=C(SC(O)c1ccc(Cl)cc1)c1ccccc1 (configuration not stated) | -7% | 58% | 79.8% (active) | -7% | 57% | 74.5% (active) | -3% | 68% | 85.3% (active) | -4% | 58% | 22.9% | -5% | 57% | 64.9% | -8% | 60% | 81.8% (active)
